Autophagy HCS: autophagy modulation, high-content screen | MEF GFP-LC3 puncta imaging; test concentration mostly 10 µM | calls only at 10 µM (by protocol) | AID 463193 | 190,000 compounds, 0.98% hits;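 active = percentage of spot-positive cells more than 3 SD above its plate mean, without a fluorescence outlier flag or 80% toxicity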;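 note: spot-positive cell cutoff set from DMSO-treated cells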
INS promoter inh: TRM-6 insulin promoter activity inhibition; TRM-6 cells (human fetal islet line), insulin promoter-eGFP reporter, imaging; reporter expression induced with tamoxifen; inhibition, % at 2 µM; 130,000 compounds, 0.9% hits; AID 1273;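 active = inhibition above the mean plus 3 SD, with well images judged a real hit on visual review, cut at about 60% in these data, passing the limit was not always enough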
Insulin prom up: MIN6 insulin promoter up-regulation; AID 1625; MIN6 insulin promoter-GFP reporter, high-content imaging; active compounds read high; 190,000 compounds, 0.3% hits; z-score at 5 µM;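 active = z-score above 3 at 5 µM with at least 500 cells counted in the well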
L major viab: inhibitors of Leishmania major promastigote growth; AID 1063; inhibition, % at 10 µM; Leishmania major promastigotes, resazurin fluorescence viability; 200,000 compounds, 9% hits; in the data active = inhibition above about 50%;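 note: promastigotes grown with compound for 44 hours at 28 °C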
WT yeast gro inh: growth inhibition of WT yeast, mitochondrial fusion screen; mitochondrial fusion phenotypic screen, WT strain; inhibition, % at 10 µM; 190,000 compounds, 2.1% hits; in the data active = inhibition above about 58%; tested in S. cerevisiae
Starred values were filed as active, the others as inactive; i = inactive; / = no result shown; + = active, no number. Compounds with a hit are over-represented: about 11% of the library has one in this group of screens.

SMILES	Autophagy HCS	INS promoter inh	Insulin prom up	L major viab	WT yeast gro inh
CC(NC(=O)OC(C)(C)C)C(=O)NC(CCC(=O)OCc1ccccc1)C(N)=O (centres undefined)	i	-25	/	-1	9
Cc1cc(C)c(S(=O)(=O)N2CCCOC2CNC(=O)C(=O)NCCc2c[nH]c3ccccc23)c(C)c1 (centres undefined)	i	-11	-0.03	93*	-6
O=C(CCCN1C(=O)c2cccc3cccc(c23)C1=O)N1CCN(c2ccccc2)CC1	i	/	-1	43	1
Cc1cc(N2CCN(C)CC2)nc2ccc(NC(=O)CCC(=O)NCCC(C)C)cc12	i	/	-0.43	8	10
Cc1ccc2nc(-c3ccc(NC(=O)CNC4CC4)cc3)sc2c1	i	/	0.26	16	59*
CCN(CC)CCSc1nnc2c3ccccc3n(Cc3ccccc3)c2n1	/	/	-0.03	/	/
COc1cc(CNn2c(C)n[nH]c2=S)cc(Cl)c1OCc1ccc(F)cc1	i	-30	/	0	71*
Cc1ccc(NCC(=O)c2ccc([N+](=O)[O-])cc2)cc1	i	57	0.03	1	4
CC(C)N(Cc1nc(-c2ccccc2)no1)C(=O)C(C)(C)C	+	17	-1.2	-5	-2
O=S(=O)(Nc1nc2ccccc2nc1N1CCN(c2ccccn2)CC1)c1ccc(Cl)cc1	i	19	0.66	66*	5
O=C(COC(=O)[C@H](Cc1ccccc1)NC(=O)c1ccco1)NC(c1ccccc1)c1ccccc1	i	13	0.24	-3	22
CCOCCCNC(=O)c1cc2c(-c3ccc(Cl)cc3)nn(C)c2s1	i	/	-1	7	14
COc1ccc(/C=N/NC(=O)c2ccncc2)cc1COc1ccc(NC(C)=O)cc1	/	/	-0.63	/	/
Cc1nn(C)c(C)c1/C=C/C(=O)c1cccs1	i	56	/	72*	20
CN(c1ccccc1)S(=O)(=O)c1cc(C(=O)OCC(N)=O)ccc1Cl	i	/	0.08	3	-1
N/C(Cc1ccc([N+](=O)[O-])cc1)=N\OC(=O)c1ccccc1Br	i	-3	-0.38	94*	-37
CCOc1cc(CNc2ccc3cn[nH]c3c2)ccc1OC	i	-3	-0.25	79*	-8
COc1ccc(-n2nnnc2SCC(=O)c2ccc3c(c2)OCCO3)cc1	i	79*	/	-4	-8
CCOC(=O)C1(Cc2ccccc2)CCCN(CCO)C1 (centres undefined)	i	/	-0.96	-8	-17
Cn1c(=O)[nH]c(=O)c2c1nc(CN1CCN(c3cccc(Cl)c3)CC1)n2CCc1ccccc1	i	-138	-0.68	16	8
Cc1nc([N+](=O)[O-])c(Br)n1CC(=O)c1ccccc1	i	50	0.37	96*	-10
O=C(CSc1nn(-c2ccc(Cl)cc2)c(=S)s1)NCC1CCCO1 (centres undefined)	i	/	-0.53	4	-10
COc1cccc(C2c3[nH]c4ccccc4c3CCN2Cc2cccn2-c2ncccn2)c1 (centres undefined)	i	22	/	11	17
COCCn1nnnc1C(c1ccc(OC)c(OC)c1)N1CCN(c2nc3ccccc3s2)CC1 (centres undefined)	i	8	-0.79	83*	/
COc1ccc(NC(=O)/C(Cl)=C(/Cl)S(=O)Cc2ccccc2)cn1 (centres undefined)	i	/	-1.2	100*	76
SMILES	Autophagy HCS	INS promoter inh	Insulin prom up	L major viab	WT yeast gro inh
O=C(N/N=C/c1ccc(-c2ccc([N+](=O)[O-])cc2)o1)c1cccnc1	/	/	-0.31	/	/
CCC(C)NCCCCOc1ccc(Br)cc1 (centres undefined)	i	/	/	94*	-10
O=C(Nc1ccc(NC(=O)c2cccs2)c(Cl)c1)c1ccco1	i	/	-0.4	59*	-4
O=C(c1ccc([N+](=O)[O-])o1)N1CCOCC1	i	/	/	47	-5
COCCCNc1nc2nonc2nc1N1CCC(C(C)N2CCOCC2)CC1 (centres undefined)	i	/	1.8	0	1
Cc1ccc(/C=C/C(=O)c2c(C)cc(C)[nH]c2=O)cc1	i	/	-0.08	61*	23
COc1cc(OC)nc(NC(=O)NS(=O)(=O)c2ccc(F)cc2)n1	i	/	-0.89	2	5
CCN(CC)CCCN1C(=O)C(=O)/C(=C(/O)c2ccc3c(c2)CC(C)O3)C1c1cccnc1 (centres undefined)	/	/	0.14	/	/
Clc1ccc(OCCN2CCOCC2)cc1Cl	i	-429	/	86*	-17
CC1(C)CC(n2c(NCCO)nc3c(c2=O)C2(CCCC2)Cc2ccccc2-3)CCO1 (centres undefined)	i	9	-0.18	100*	20
COc1ccccc1NC(=O)c1oc2ccccc2c1NC(=O)c1cc(OC)c(OC)c(OC)c1	+	-41	/	-2	/

Compound activity deposited in PubChem BioAssay by several laboratories.
